target: FAM151A; experiment: pooled miR-30 sensor sort-seq; sequence = guide strand; details: shRNA
Note: reference of the scale not given here.

Row | Sequence | sensor-assay potency score (higher = more potent)
1 | TTCCTCTGTCAGCTGCCGCAGG | -0.626
2 | TTGTGCTCCACTGTGACGGTGG | 0.185
3 | TAAGATGTCAGCGTTGATCCAT | 0.0658
4 | TAGCATATCTGTGAGCAGCTGT | 0.652
5 | TACATTGACGTCAGCCTCCAGG | -0.38
6 | TAGCCTGTAGTAGACTCGGGTC | -0.281

target: FAM151B; experiment: as above; details: shRNA

Row | Sequence | sensor-assay potency score (higher = more potent)
7 | TAATGTAAAGTAAATCTTCAAC | -0.985
8 | TCTTCTGCTGTAATCTGGCTAT | -0.597
9 | TTTGATTTCTTTAACAGCCAAA | -1.02
10 | TTTGCATCTATTACTTTGCTAT | -0.561
11 | TTAGCTGCATGATACCAGGTGA | -0.378
12 | TATTTTCACTCCAAGATCCTGG | -0.051
13 | TACAACTGCCAGACTTTTGAAA | -0.597
14 | TATGAAACCAAAACACAGGAAA | -1.05
15 | TAGAGTATTATCACTGTTTGTT | 0.198
16 | TTGAAATCCAGCTTGATGCCTT | 0.157
17 | TTTTCCAGTCCAAATAGTCAGG | -1.41
18 | TATTGCTTTTCATAACTTCAGT | -0.677

target: FAM154A; experiment: as above; details: shRNA

Row | Sequence | sensor-assay potency score (higher = more potent)
19 | TTGTCCAACAAATAATTCTCAG | -0.941
20 | AAGCTTGGTACTTATCTCGAAA | -0.971
21 | TTAATCTGAAGTGCAGGTCGGC | -0.481
22 | TTTTATGGGGTAATCGTCCTGG | 0.26
23 | TTAGTCACATCCTCCAAGGGGA | 0.0144
24 | TTGGCTTGAAGGACTCTCTGGG | 0.798
25 | TTGTTTTTTGTCATTTTAGGGA | -0.361
26 | TTTGTATATCCTGTGACCCAAA | -1.34
27 | TAATCTGAAGTGCAGGTCGGCA | -1.32
28 | TTGTAGTCATCCTTGGTGGTGG | 0.0888
29 | TAGTTCTCGGTATATTCGGAGA | -1.23
30 | TTATCTCGAAACTCAGTGGTGT | 0.244

target: FAM162A; experiment: as above; details: shRNA

Row | Sequence | sensor-assay potency score (higher = more potent)
31 | TCATCTTCCTTTTTGAAGCGAC | -0.679
32 | ATAACCTAAAACAGCTTCCTGC | -0.549
33 | TCACATAACCTAAAACAGCTTC | -0.389
34 | TTAGAGATGAGGAAACATCTCT | 0.0745
35 | TTCTACAGCAGAAATACGGAAA | -0.939
36 | TTCACTCGCATCTTGTTCTTTG | -0.205
37 | TAAAACAGCTTCCTGCTGCCAG | -0.369
38 | TTTTTGAAGCGACCTGACCATA | -1.33
39 | TAACCATGAAGATGCATCCTAC | -0.864
40 | ATAGCTGATCTTCACTCGCATC | -1.3

From the OligoGym collection
